{"source": "PubChem BioAssay (EPA / NIEHS)", "key": {"[1]": {"target": "Retinoic acid receptor RXR-alpha (Homo sapiens) (UniProt P19793)", "sequence (P19793 whole entry, looked up, the tested form may be a part)": "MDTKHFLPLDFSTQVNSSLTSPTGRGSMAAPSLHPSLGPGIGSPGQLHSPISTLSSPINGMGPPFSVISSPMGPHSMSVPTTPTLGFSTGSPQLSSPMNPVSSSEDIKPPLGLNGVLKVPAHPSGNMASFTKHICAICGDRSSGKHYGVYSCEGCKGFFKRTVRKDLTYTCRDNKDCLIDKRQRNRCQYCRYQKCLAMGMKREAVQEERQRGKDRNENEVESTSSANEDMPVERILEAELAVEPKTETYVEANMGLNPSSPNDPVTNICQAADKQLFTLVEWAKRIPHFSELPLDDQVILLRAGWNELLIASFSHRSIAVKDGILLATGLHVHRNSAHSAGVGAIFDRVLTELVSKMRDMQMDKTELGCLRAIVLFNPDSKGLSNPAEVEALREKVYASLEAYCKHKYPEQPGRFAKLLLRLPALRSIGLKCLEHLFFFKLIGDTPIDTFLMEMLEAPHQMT", "test": "ATG_RXRa_TRANS: Attagene TRANS-FACTORIAL HepG2 Assay for human Retinoid X Receptor alpha (RXRa) (AID 2283012)", "procedure,_shortened": "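Cells (HepG2) carried transiently transfected GAL4-responsive reporter units. Following a 24 h chemical incubation, reporter mRNA induction was read via RT-PCR fragment analysis; DMSO served as negative control and baseline.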"}, "[2]": {"target": "human Retinoid X Receptor beta (RXRb), RXRB (gene 6257) (UniProt P28702)", "sequence (P28702 whole entry, looked up)": "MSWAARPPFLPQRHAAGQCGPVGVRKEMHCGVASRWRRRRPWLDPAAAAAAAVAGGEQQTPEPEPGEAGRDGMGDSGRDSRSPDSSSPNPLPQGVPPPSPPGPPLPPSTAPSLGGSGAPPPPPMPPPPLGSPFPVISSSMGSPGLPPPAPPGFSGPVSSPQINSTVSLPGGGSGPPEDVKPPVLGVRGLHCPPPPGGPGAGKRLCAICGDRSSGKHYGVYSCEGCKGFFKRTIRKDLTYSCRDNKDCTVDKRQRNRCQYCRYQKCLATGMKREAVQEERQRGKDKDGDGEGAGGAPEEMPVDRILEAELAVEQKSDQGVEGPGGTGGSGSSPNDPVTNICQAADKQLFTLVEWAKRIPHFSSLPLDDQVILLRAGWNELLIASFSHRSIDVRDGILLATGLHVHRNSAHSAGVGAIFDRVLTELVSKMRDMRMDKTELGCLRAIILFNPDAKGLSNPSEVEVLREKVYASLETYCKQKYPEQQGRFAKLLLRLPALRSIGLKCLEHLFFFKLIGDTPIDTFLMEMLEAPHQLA", "test": "ATG_RXRb_TRANS: Attagene TRANS-FACTORIAL HepG2 Assay for human Retinoid X Receptor beta (RXRb) (AID 2283013)", "procedure,_shortened": "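Multiplexed TRANS reporter assay in HepG2; 24 h dosing; reporter mRNA by RT-PCR/CE fluorescence; gain-of-signal relative to DMSO.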"}, "[3]": {"target": "human Thyroid Receptor alpha (THRa1), THRA (gene 7067) (UniProt P10827)", "sequence (P10827 whole entry, looked up, the tested form may be a part)": "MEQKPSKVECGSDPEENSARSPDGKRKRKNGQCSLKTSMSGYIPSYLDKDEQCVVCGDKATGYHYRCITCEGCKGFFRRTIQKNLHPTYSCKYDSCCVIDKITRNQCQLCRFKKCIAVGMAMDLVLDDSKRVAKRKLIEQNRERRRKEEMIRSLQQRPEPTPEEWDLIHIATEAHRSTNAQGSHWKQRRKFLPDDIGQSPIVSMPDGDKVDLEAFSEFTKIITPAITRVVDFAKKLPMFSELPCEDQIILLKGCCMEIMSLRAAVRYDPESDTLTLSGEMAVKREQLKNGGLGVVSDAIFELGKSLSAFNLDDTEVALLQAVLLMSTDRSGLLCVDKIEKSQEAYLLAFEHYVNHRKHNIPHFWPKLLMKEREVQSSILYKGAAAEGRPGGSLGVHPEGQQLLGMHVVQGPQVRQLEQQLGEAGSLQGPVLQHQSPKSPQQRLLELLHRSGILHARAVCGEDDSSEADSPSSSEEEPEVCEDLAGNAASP", "test": "ATG_THRa1_TRANS: Attagene TRANS-FACTORIAL HepG2 Assay for human Thyroid Receptor alpha (THRa1) (AID 2283014)", "procedure,_shortened": "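Transcripts from GAL4-UAS-driven reporters, measured after 24 h compound exposure by RT-PCR plus capillary electrophoresis of 6-FAM-labeled fragments, were fitted for gain of signal relative to DMSO. Cells: transiently transfected HepG2 expressing NR-Gal4 chimeras.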"}, "[4]": {"read-out": "E-selectin (Homo sapiens) (UniProt P16581)", "test": "BSK_3C_Eselectin: BioMAP Diversity Plus: 3C Assay for Eselectin Biomarker Activity (AID 2283015; active = hit-call score of the fitted dose curve at least 0.9, where 1 is the maximum; inactive = score below 0.9)", "conditions": "primary human endothelial cells (HUVEC); actives raise or lower the signal", "procedure,_shortened": "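E-selectin ELISA readout, fitted bidirectionally relative to DMSO, taken 24 h post-dosing in HUVEC cultures of the 3C system. Overt cytotoxicity tracked with sulforhodamine B staining of parallel wells.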"}, "[5]": {"read-out": "Interleukin-1 alpha (IL1a), IL1A (gene 3552)", "test": "BSK_BE3C_IL1a: BioMAP Diversity Plus: BE3C Assay for Interleukin-1 alpha (IL1a) Biomarker Activity (AID 2283016; active = hit-call score of the fitted dose curve at least 0.9, where 1 is the maximum; inactive = score below 0.9)", "conditions": "primary human bronchial epithelial cells; actives raise or lower the signal", "procedure,_shortened": "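Cultures of primary human bronchial epithelial cells receive test chemical. After 24 h, IL-1a is quantified by ELISA, while parallel wells are fixed in TCA and SRB-stained for total protein. Changes in either direction are fitted relative to DMSO.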"}, "[6]": {"read-out": "Monocyte Chemoattractant Protein-1 (MCP1), CCL2 (gene 6347)", "test": "BSK_3C_MCP1: BioMAP Diversity Plus: 3C Assay for Monocyte Chemoattractant Protein-1 (MCP1) Biomarker Activity (AID 2283017; active = hit-call score of the fitted dose curve at least 0.9, where 1 is the maximum; inactive = score below 0.9)", "conditions": "primary human endothelial cells (HUVEC); actives raise or lower the signal", "procedure,_shortened": "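MCP-1 was measured by ELISA 24 h after dosing in primary HUVEC 3C cultures and fitted in both directions relative to DMSO; cytotoxicity was checked by SRB total-protein staining in parallel wells.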"}, "[7]": {"read-out": "Monocyte Chemoattractant Protein-1 (MCP1), CCL2 (gene 6347)", "test": "BSK_4H_MCP1: BioMAP Diversity Plus: 4H Assay for Monocyte Chemoattractant Protein-1 (MCP1) Biomarker Activity (AID 2283018; active = hit-call score of the fitted dose curve at least 0.9, where 1 is the maximum; inactive = score below 0.9)", "conditions": "primary human endothelial cells (HUVEC); actives raise or lower the signal", "procedure,_shortened": "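Readout: MCP-1 ELISA on compound-treated HUVEC, sampled 24 h post-dosing. Baseline and negative control DMSO; bidirectional fit. Overt toxicity checked alongside by sulforhodamine B protein staining at time of biomarker measurement.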"}, "[8]": {"read-out": "Human Leukocyte Antigen - DR isotype (HLADR), HLA-DRA (gene 3122)", "test": "BSK_3C_HLADR: BioMAP Diversity Plus: 3C Assay for Human Leukocyte Antigen - DR isotype (HLADR) Biomarker Activity (AID 2283019; active = hit-call score of the fitted dose curve at least 0.9, where 1 is the maximum; inactive = score below 0.9)", "conditions": "primary human endothelial cells (HUVEC); actives raise or lower the signal", "procedure,_shortened": "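Bidirectional fitting against DMSO was applied to the HLA-DR ELISA signal from human umbilical vein endothelial cells, 24 h post-dose. Cytotoxicity came from parallel SRB total-protein staining; 3C proliferation was counted by SRB at 48 h.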"}, "[9]": {"read-out": "Interleukin-8 (IL8), CXCL8 (gene 3576)", "test": "BSK_3C_IL8: BioMAP Diversity Plus: 3C Assay for Interleukin-8 (IL8) Biomarker Activity (AID 2283020; active = hit-call score of the fitted dose curve at least 0.9, where 1 is the maximum; inactive = score below 0.9)", "conditions": "primary human endothelial cells (HUVEC); actives raise or lower the signal", "procedure,_shortened": "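Human vascular endothelial cells (umbilical vein) in the 3C system; IL-8 level detected by ELISA at 24 h post-dose, with DMSO as baseline.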"}}, "note": "Inconclusive results are not listed. Activity calls are given as the source filed them. The calls were made as follows, unless noted: active = hit-call score of the fitted dose curve at least 0.9, where 1 is the maximum; inconclusive = response in the unintended direction; inactive = score below 0.9."}
{"smiles": "CC/C=C\\CCOC(=O)CCCCC", "values": [{"measurement": "outcome", "setting": "[1]", "value": "inactive"}, {"measurement": "outcome", "setting": "[2]", "value": "inactive"}]}
{"smiles": "CC(=O)CC(N)=O", "values": [{"measurement": "outcome", "setting": "[1]", "value": "inactive"}, {"measurement": "outcome", "setting": "[2]", "value": "inactive"}]}
{"smiles": "O=c1cc(-c2ccccc2)oc2ccccc12", "values": [{"measurement": "outcome", "setting": "[1]", "value": "inactive"}, {"measurement": "outcome", "setting": "[2]", "value": "inactive"}]}
{"smiles": "O=S(=O)(Oc1ccc(Cl)cc1Cl)c1ccccc1", "values": [{"measurement": "outcome", "setting": "[1]", "value": "inactive"}, {"measurement": "outcome", "setting": "[2]", "value": "inactive"}, {"measurement": "outcome", "setting": "[3]", "value": "inactive"}]}
{"smiles": "C=CC(C)(CCC=C(C)C)OC(=O)C(C)C", "note": "(stereo unspecified)", "values": [{"measurement": "outcome", "setting": "[1]", "value": "inactive"}, {"measurement": "AC50", "setting": "[2]", "value": "57.4 µM (active)"}]}
{"smiles": "CCC(C)(C)C1CCCCC1OC(C)=O", "note": "(stereo unspecified)", "values": [{"measurement": "outcome", "setting": "[1]", "value": "inactive"}, {"measurement": "AC50", "setting": "[2]", "value": "74.1 µM (active)"}]}
{"smiles": "C=C(C)C(=O)OCCOc1ccccc1", "values": [{"measurement": "AC50", "setting": "[1]", "value": "26.5 µM (active)"}, {"measurement": "outcome", "setting": "[2]", "value": "inactive"}]}
{"smiles": "CC(CC=O)c1ccccc1", "note": "(stereo unspecified)", "values": [{"measurement": "outcome", "setting": "[1]", "value": "inactive"}, {"measurement": "outcome", "setting": "[2]", "value": "inactive"}]}
{"smiles": "CCCCCCCCCCCCCCCC(=O)OCC", "values": [{"measurement": "outcome", "setting": "[1]", "value": "inactive"}, {"measurement": "outcome", "setting": "[2]", "value": "inactive"}]}
{"smiles": "C[Si](C)O[Si](C)(C)O[Si](C)(C)O[Si](C)C", "values": [{"measurement": "outcome", "setting": "[1]", "value": "inactive"}, {"measurement": "outcome", "setting": "[2]", "value": "inactive"}, {"measurement": "outcome", "setting": "[3]", "value": "inactive"}]}
{"smiles": "CC(C)(Oc1ccc(C2CC2(Cl)Cl)cc1)C(=O)O", "note": "(stereo unspecified)", "values": [{"measurement": "outcome", "setting": "[1]", "value": "inactive"}, {"measurement": "outcome", "setting": "[2]", "value": "inactive"}, {"measurement": "outcome", "setting": "[3]", "value": "inactive"}]}
{"smiles": "CCCCCCCC/C=C\\CCCCCCCC(=O)O", "values": [{"measurement": "outcome", "setting": "[1]", "value": "inactive"}, {"measurement": "AC50", "setting": "[2]", "value": "68 µM (active)"}, {"measurement": "outcome", "setting": "[3]", "value": "inactive"}]}
{"smiles": "O=C(c1ccc(O)cc1)c1ccc(O)cc1O", "values": [{"measurement": "outcome", "setting": "[1]", "value": "inactive"}, {"measurement": "outcome", "setting": "[2]", "value": "inactive"}, {"measurement": "outcome", "setting": "[4]", "value": "inactive"}, {"measurement": "outcome", "setting": "[5]", "value": "inactive"}, {"measurement": "outcome", "setting": "[6]", "value": "inactive"}, {"measurement": "outcome", "setting": "[7]", "value": "inactive"}, {"measurement": "outcome", "setting": "[8]", "value": "inactive"}, {"measurement": "outcome", "setting": "[9]", "value": "inactive"}]}
